Source: PubChem BioAssay

assay: E. coli DRC41 culture turbidity changes, primary screen, E. coli filamentation inducer project, strain DRC41, OD650, 48 h (AID 1152);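 note: E. coli MC1000 strain DRC41 lacking acrAB efflux pump and sulA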; conditions: E. coli DRC41 (acrAB sulA), higher = more signal, called active from +8 up or from −8 down

z-score, inactive:
CCOC(=O)[C@H](CC(C)C)NC(=O)CCC1CC(OC(=O)NCc2cccc3ccccc23)CC2(CCCC(COC(=O)NCCC(C)C)O2)O1 (some centres not stated) -0.64
CCOC(=O)[C@H](CC(C)C)NC(=O)CCC1CC(OC(=O)NCc2cccc3ccccc23)CC2(CCCC(COC(=O)NCC3CCCCC3)O2)O1 (some centres not stated) -0.398
CCC=CCCC(OC(=O)c1ccc(Br)cc1)C1=CCCCC1=O (configuration not stated) -0.686
Cc1cc2c(nc1C)CCCCN2CC(C)ON=C[C@@H](C)[C@H](OCc1ccccc1)C(C)C (some centres not stated) -0.0958
CCOC(=O)[C@H](Cc1ccccc1)NC(=O)CCC1CC(OC(=O)NCc2cccc3ccccc23)CC2(CCCC(COC(=O)NCCC(C)C)O2)O1 (some centres not stated) 0.165
Cc1ccc(S(=O)(=O)n2c3ccccc3c3nnc(C(=O)c4ccccc4)nc32)cc1 1.04
COC(=O)NCC=Cc1nc(CCCO)co1 -0.0186
Cc1ccc(S(=O)(=O)N[C@H]2COC(=O)CC=C[C@H](C)[C@@H](NS(=O)(=O)c3ccc(C)cc3)COC(=O)CC=C[C@@H]2C)cc1 0.373
O=C1[C@H]2[C@H]3[C@H](O)[C@H](O)CC(=NOCc4ccccc4)[C@@H]3CC[C@H]2C(=O)N1C[C@@H]1CCCO1 0.516
CCCCC#C[C@@H]1C=C[C@H](OC(C)=O)[C@@H](COC(C)=O)O1 -0.656
Cc1cc2c(nc1C)CCCN2CC(O)CN1CCCc2nc(C)c(C)cc21 -0.171
C#CCCCON=C1C[C@@H](O)[C@@H](O)[C@@H]2[C@@H]3C(=O)N(CC)C(=O)[C@@H]3CC[C@@H]12 -0.229
CCOC(=O)CCN1C(=O)[C@H]2[C@H]3[C@H](O)[C@H](O)CC(=NNC(=O)OCc4ccccc4)[C@@H]3CC[C@H]2C1=O 0.809
CC(C)(C)N1C(=O)[C@H]2[C@H]3[C@H](O)[C@H](O)CC(=NOCc4ccccc4)[C@H]3CC[C@H]2C1=O 0.254
C[C@H]1COC(=O)[C@@H]2CCCN2C(=O)[C@@H](C)COC(=O)[C@H](Cc2ccccc2)NC1=O -0.0891
O=C1[C@H]2[C@H]3[C@H](O)[C@H](O)CC(=NO[C@@H]4O[C@H](CO)[C@@H](O)[C@H](O)[C@H]4O)[C@H]3CC[C@H]2C(=O)N1c1cccc(Oc2ccccc2)c1 -0.024
CC(C)=CCCC(C)=CCON=C1C[C@@H](O)[C@@H](O)[C@@H]2[C@@H]3C(=O)N(Cc4ccccc4)C(=O)[C@@H]3CC[C@H]12 -0.169
CC(C)(C)N1C(=O)[C@H]2[C@H]3[C@H](O)[C@H](O)CC(=O)[C@H]3CC[C@H]2C1=O -0.714
COc1ccc(O[C@H]2C=C[C@@H](c3ccccc3)O[C@@H]2COC(=O)CCC(C)=NO[C@@H]2O[C@H](COC(C)=O)[C@@H](OC(C)=O)[C@H](OC(C)=O)[C@H]2OC(C)=O)cc1 0.37
COc1ccc(COC(=O)NN=C2C[C@@H](O)[C@@H](O)[C@@H]3[C@@H]4C(=O)N(Cc5ccccc5)C(=O)[C@@H]4CC[C@H]23)cc1 -0.0671
COc1cc(O)c(C(=O)C=Cc2ccc3c(c2)OCO3)c(OC)c1 -0.59
C#CCCCON=C1C[C@@H](O)[C@@H](O)[C@@H]2[C@@H]3C(=O)N(C(C)(C)C)C(=O)[C@@H]3CC[C@H]12 0.233
O=C(NN=C1C[C@@H](O)[C@@H](O)[C@@H]2[C@@H]3C(=O)N(C[C@@H]4CCCO4)C(=O)[C@@H]3CC[C@H]12)OCc1ccccc1 0.801
COc1cccc([C@H]2Oc3ccc(OC)cc3C(=NO[C@@H](C)c3cn([C@H](CO)Cc4ccccc4)nn3)[C@@H]2O)c1 -2.4
O=C1[C@H]2[C@H]3[C@H](O)[C@H](O)CC(=NOCc4ccccc4)[C@H]3CC[C@H]2C(=O)N1Cc1ccc2c(c1)OCO2 -1.06
CC(C)CON=C1C[C@@H](O)[C@@H](O)[C@@H]2[C@@H]3C(=O)N(C4CCCCC4)C(=O)[C@@H]3CC[C@H]12 0.539
CC(C)(C)N1C(=O)[C@H]2[C@H]3[C@H](O)[C@H](O)CC(=NO[C@@H]4O[C@H](CO)[C@@H](O)[C@H](O)[C@H]4O)[C@H]3CC[C@H]2C1=O -1.73
COC(=O)[C@H](C)NC(=O)CCC1CC(OC(=O)NCCc2ccc(F)cc2)CC2(CCCC(COC(=O)NCCC(C)C)O2)O1 (some centres not stated) -0.484
CC(=O)Nc1ccc([C@@H]2N[C@H](C(=O)O)CC[C@H]2C)cc1 0.961
COc1ccc(O[C@H]2C=C[C@@H](c3ccccc3)O[C@@H]2CON=C(C)C)cc1 -2.05
CO[C@H]1COC(=O)[C@@H](Cc2ccccc2)NC(=O)[C@@H](C)COC(=O)CCC[C@@H]1C 0.558
CCOC(=O)NN=C1C[C@@H](O)[C@@H](O)[C@@H]2[C@@H]3C(=O)N([C@@H](C)c4ccccc4)C(=O)[C@@H]3CC[C@H]12 0.0575
CO[C@H]1COC(=O)CCC[C@@H](C)[C@H](OC)COC(=O)[C@@H]2CCCN2C(=O)CC=C[C@@H]1C -0.704
COc1cccc([C@H]2Oc3ccc(OC)cc3C(=NOC(C)CN3CCCCc4nc(C)c(C)cc43)[C@@H]2O)c1 (some centres not stated) 0.751
O=C1[C@H]2[C@H]3[C@H](O)[C@H](O)CC(=NOC[C@@H](O)COCc4ccco4)[C@H]3CC[C@H]2C(=O)N1Cc1ccccc1 0.0413
COc1cccc([C@H]2Oc3ccc(OC)cc3C(=NOC[C@@H](O)[C@H]3O[C@@H]4OC(C)(C)O[C@@H]4[C@H]3O)[C@@H]2O)c1 -0.0985
Cn1c(=O)n2n(c1=O)[C@H]1[C@H](O)[C@@H]3O[C@@H]3C(=NOCc3ccccc3)[C@H]1CC2 -0.022
